In PubChem BioAssay one finds composite z-score, z-score and composite Z-score data, which are given here for eight molecules.

In experiment [1] the test system is Human papillomavirus type 1a protein E7 (residues 44-93). Put plainly: HPV1a E7 fragment binders on microarrays, primary screen, biochemical, small-molecule microarray, residues 44-93, 635 nm fluorescence (AID 1108).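 Also: E7 fragment applied at 1 µg/mL in TBST for 1 h at 4 C; score combines spot fluorescence with its signal to noise ratio.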 Conditions: small-molecule microarray binding, fluorescence 635 nm; higher = more signal.
Experiment [2] in a line: modulators of HCV replicon luciferase signal, primary screen, HCV replication inhibitor project, Huh7 cells, luciferase reporter (AID 1109).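 Also: huh7 hepatoma cells harbouring a luciferase neomycin HCV replicon reporter; luciferase luminescence as measure of HCV replicon replication; test concentration not given here.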 Conditions: 48 h, higher = more signal. A general note: Replicon systems follow genome replication, usually without infectious particles.
The target in experiment [3] is Left-right determination factor 2 (Homo sapiens) (UniProt O00292). Kind of experiment: LEFTY2 binders on small-molecule microarrays, primary screen, biochemical, small-molecule microarray, 635 nm fluorescence scan (AID 1110). The note with it: LEFTY2 binding, higher = more signal.
Experiment [4] concerns the target Calmodulin-1 (Homo sapiens) (UniProt P0DP23). Put plainly: CALM1 binders on microarrays, EGTA buffer, profiling panel, biochemical, small-molecule microarray, Cy5-labelled CALM1 (AID 1111).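 Also: labelled calmodulin applied in Tris saline Tween buffer holding calcium plus EGTA and DTT.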 The note with it: Cy5-CALM1 binding fluorescence, higher = more signal.
For experiment [5] the target is unchanged. Put plainly: calcium-bound CALM1 binders on microarrays, profiling panel, artefact control for SMM control-protein annotation, biochemical, small-molecule microarray, Cy5-labelled CALM1, plus calcium (AID 1112).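 Also: score merges spot fluorescence with signal to noise from triplicate slides.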 Conditions: Cy5-CALM1 binding fluorescence, higher = more signal.
Experiment [6] can be described thus: small-molecule microarray binders of probe aWnt5a, primary screen, biochemical, biotinylated probe, 635/667 nm fluorescence (AID 1113).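 Also: score merges 667 nm fluorescence intensity with signal-to-noise per printed feature.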 The note with it: higher = more signal.
The nature of experiment [7]: small-molecule microarray binders of probe aShh, primary screen, biochemical, biotinylated probe, 635/667 nm fluorescence (AID 1114).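 Also: probe is biotin-labelled aShh protein from a stem cell growth factor screen; measures binding of labelled protein to compounds printed on the slide; score merges feature fluorescence at 667 nm with signal-to-noise.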 Conditions: higher = more signal.
Experiment [8] in a line: small-molecule microarray binders of probe aNog, primary screen, biochemical, biotinylated probe, 635/667 nm fluorescence (AID 1115).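 Also: probe is biotinylated aNog protein used at 0.15 µg/mL for 1 h at 4 C; z-score combines 667 nm fluorescence of each spot with its signal to noise.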 The note with it: higher = more signal.
In experiment [9] the target is Torsin-1A-interacting protein 1 (Homo sapiens) (UniProt Q5JTV8). Put plainly: LAP1 binders from COS7 cell lysate, primary screen, small-molecule microarray, 635/667 nm fluorescence (AID 1116). The note with it: COS7-hLAP1 lysate binding, 635 nm fluorescence, higher = more signal.
Experiment [10] has as its target Alpha-bungarotoxin (Bungarus multicinctus) (UniProt P60615). Put plainly: alpha-bungarotoxin binders on microarray, profiling panel, artefact control for SMM control protein annotation, biochemical, small-molecule microarray, Alexa647 label, 635/667 nm fluorescence (AID 1117). Conditions: alpha-BTX-A647 binding fluorescence, higher = more signal.
A further experiment concerns the target Albumin (Bos taurus) (UniProt P02769). Kind of experiment: bovine serum albumin binders on microarray, profiling panel, artefact control for SMM control protein annotation, biochemical, small-molecule microarray, Alexa647 label, 635/667 nm fluorescence (AID 1118).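 Also: score merges 667 nm emission intensity and signal-to-noise per printed compound spot.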 Conditions: BSA-A647 binding, fluorescence 635 nm, higher = more signal.
The nature of experiment [11]: small-molecule microarray binders of probe aXIP, primary screen, biochemical, NeuroSMM set, 635/667 nm fluorescence (AID 1119).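 Also: probe is the protein aXip251-270 applied at 1 µg/mL to compound-printed slides; binding of probe to printed compounds measured as 667 nm fluorescence plus signal to noise.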 The note with it: higher = more signal, called active from +8 up or from −8 down.
Experiment [12] is described as follows: small-molecule binders of probe aNOTCH3, primary screen, biochemical, small-molecule microarray, 635/667 nm fluorescence (AID 1120).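 Also: probe is a biotin-tagged antibody raised against NOTCH3 rather than NOTCH3 protein; score merges spot fluorescence near 667 nm with spot signal to noise.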 Conditions: higher = more signal.
Experiment [13] in a line: small-molecule binders of probe aNOTCH2, primary screen, biochemical, small-molecule microarray, 635/667 nm fluorescence (AID 1121).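 Also: score merges feature fluorescence read at 667 nm with its signal to noise.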 The note with it: higher = more signal.
The target in experiment [14] is Carbonic anhydrase 2 (Homo sapiens) (UniProt P00918). Kind of experiment: CAII small-molecule binders, profiling panel, biochemical, small-molecule microarray, Alexa647-labelled CAII (AID 1122). Conditions: CAII-A647 binding fluorescence, higher = more signal.
Experiment [15] is described as follows: COS7 lysate on small-molecule microarray, probe aHis, 635 nm (AID 1123).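 Also: z-score combines 667nm fluorescence intensity with signal-to-noise per printed compound spot.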 The note with it: COS7 cell lysate, fluorescence, higher = more signal.
A short description of experiment [16]: compound binding in COS7 lysate, probe aLAP1, primary screen, cell lysate, small-molecule microarray (AID 1124).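 Also: lysate comes from COS7 cells expressing LAP1 and is applied at 0.3 µg/mL; score merges spot fluorescence near 667 nm with signal-to-noise over triplicate slides.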 Conditions: probe aLAP1, fluorescence, higher = more signal.
The next experiment deals with Sam68 (KHDRBS1). Kind of experiment: Sam68 small-molecule binders, primary screen, biochemical, small-molecule microarray, 635 nm fluorescence (AID 1125).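 Also: score merges 667 nm channel intensity with signal to noise over triplicate slides.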 The note with it: small-molecule microarray binding, higher = more signal.
Experiment [17] concerns Chordin-like protein 2 (CHRDL2). Put plainly: CHRDL2 small-molecule binders, primary screen, biochemical, small-molecule microarray, 635 nm fluorescence (AID 1126).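 Also: printed compound slides probed with Chrdl2 protein at 4 µg/mL for 1 h at 4 C; score merges 667 nm emission intensity with signal to noise over three replicate slides.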 Conditions: small-molecule microarray binding, fluorescence 635 nm; higher = more signal.
Experiment [18] addresses Concanavalin-A (Canavalia ensiformis) (UniProt P02866). Put plainly: ConA small-molecule binders, primary screen, artefact control for SMM control protein annotation, biochemical, small-molecule microarray, Alexa647 label, 635 nm (AID 1127).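 Also: z combines 667 nm emission intensity with signal-to-noise across three replicate slides.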 The note with it: ConA-A647 binding fluorescence, higher = more signal.

Active and inactive are the calls of the source.

Chain of Concanavalin-A (Canavalia ensiformis) (P02866 whole entry, looked up): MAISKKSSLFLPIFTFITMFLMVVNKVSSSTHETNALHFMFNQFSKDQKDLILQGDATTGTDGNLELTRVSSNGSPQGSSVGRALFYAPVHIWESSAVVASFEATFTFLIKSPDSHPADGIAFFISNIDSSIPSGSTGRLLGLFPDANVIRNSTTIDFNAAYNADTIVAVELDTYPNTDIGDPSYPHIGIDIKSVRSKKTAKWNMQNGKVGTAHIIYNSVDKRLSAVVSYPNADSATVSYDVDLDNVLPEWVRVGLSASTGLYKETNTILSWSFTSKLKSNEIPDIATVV
Chain of Albumin (Bos taurus) (P02769 whole entry, looked up): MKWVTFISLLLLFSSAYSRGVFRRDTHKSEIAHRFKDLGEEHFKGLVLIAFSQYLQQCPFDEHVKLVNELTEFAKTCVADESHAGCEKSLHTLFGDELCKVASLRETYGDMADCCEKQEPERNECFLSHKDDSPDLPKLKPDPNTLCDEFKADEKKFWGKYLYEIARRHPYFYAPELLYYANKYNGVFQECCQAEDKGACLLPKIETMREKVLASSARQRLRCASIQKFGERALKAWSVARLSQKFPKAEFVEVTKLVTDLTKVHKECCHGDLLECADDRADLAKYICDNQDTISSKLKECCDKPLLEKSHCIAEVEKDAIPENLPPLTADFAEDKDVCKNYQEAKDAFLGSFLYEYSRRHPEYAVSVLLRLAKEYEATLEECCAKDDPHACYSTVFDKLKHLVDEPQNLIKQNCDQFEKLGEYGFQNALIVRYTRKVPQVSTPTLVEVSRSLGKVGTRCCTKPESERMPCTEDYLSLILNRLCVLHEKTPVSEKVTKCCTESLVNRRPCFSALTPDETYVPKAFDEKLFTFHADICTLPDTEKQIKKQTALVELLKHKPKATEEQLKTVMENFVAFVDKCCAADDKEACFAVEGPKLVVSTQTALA
Chain of Left-right determination factor 2 (Homo sapiens) (O00292 whole entry, looked up): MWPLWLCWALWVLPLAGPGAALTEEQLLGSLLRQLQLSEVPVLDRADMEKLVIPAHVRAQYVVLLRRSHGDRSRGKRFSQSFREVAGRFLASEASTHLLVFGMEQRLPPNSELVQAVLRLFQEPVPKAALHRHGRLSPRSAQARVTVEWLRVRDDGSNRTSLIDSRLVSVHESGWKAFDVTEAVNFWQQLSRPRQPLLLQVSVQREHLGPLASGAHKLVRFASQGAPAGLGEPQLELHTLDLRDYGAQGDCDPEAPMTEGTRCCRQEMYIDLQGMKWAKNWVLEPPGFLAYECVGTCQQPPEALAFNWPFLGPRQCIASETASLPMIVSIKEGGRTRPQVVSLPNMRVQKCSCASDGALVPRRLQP
Chain of Alpha-bungarotoxin (Bungarus multicinctus) (P60615 whole entry, looked up): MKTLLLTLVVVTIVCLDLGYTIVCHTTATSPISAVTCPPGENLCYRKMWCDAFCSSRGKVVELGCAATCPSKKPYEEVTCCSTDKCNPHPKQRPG
Chain of Torsin-1A-interacting protein 1 (Homo sapiens) (Q5JTV8 whole entry, looked up): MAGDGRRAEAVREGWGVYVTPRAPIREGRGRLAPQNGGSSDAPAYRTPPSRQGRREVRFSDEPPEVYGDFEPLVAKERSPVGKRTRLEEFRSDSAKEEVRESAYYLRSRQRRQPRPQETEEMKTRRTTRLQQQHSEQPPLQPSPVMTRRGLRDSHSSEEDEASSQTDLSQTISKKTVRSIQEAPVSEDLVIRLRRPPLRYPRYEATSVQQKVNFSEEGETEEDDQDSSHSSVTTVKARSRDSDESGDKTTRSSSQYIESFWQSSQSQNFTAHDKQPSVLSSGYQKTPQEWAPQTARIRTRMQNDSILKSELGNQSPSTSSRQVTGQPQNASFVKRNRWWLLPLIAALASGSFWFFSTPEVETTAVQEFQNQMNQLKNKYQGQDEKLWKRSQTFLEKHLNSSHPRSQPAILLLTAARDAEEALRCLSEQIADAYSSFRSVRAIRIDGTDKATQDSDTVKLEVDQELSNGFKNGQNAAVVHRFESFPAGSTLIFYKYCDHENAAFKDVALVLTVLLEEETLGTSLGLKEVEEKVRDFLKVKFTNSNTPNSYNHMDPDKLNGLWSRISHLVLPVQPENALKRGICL

`NC(=O)N1C(=O)C2C(C1=O)C1C=C(CCCO)C2C(C2CC2)N1Cc1cc2c(cc1Br)OCO2` (stereo not given): the composite z-score in experiment [1] was -0.443; in experiment [3] it was -0.549; in experiment [4] it was 0.0653; in experiment [5], 0.357; in experiment [6], -0.12; in experiment [7], 0.0278. Moreover, the composite z-score in experiment [8] is -0.0065; in experiment [9] it was -0.111; in experiment [10], 0.515; with Albumin (Bos taurus) it was 0.277; in [12], 0.0242; in experiment [13], -0.112. Besides, the composite z-score in [14] was 0.877; in [15], 0.872; in experiment [16] it was -0.0694; in the experiment on Sam68 (KHDRBS1) it was -0.989; in [17] it was -0.667; in [18], -0.0295. Moreover, in experiment [2], the z-score is -0.264. In addition, in [11], the composite Z-score is 0.0861 (inactive).

For `CCCC[C@@H]1C[C@H]1[C@@H](NC(=O)c1cccnc1)c1ccc(Cl)cc1`, the composite z-score in experiment [1] was -1.05; in experiment [3], -2.99; in experiment [4] it was 0.867; in experiment [5] it was 1.69; in experiment [6], -0.191; in [7], -0.509. Moreover, the composite z-score in experiment [8] was 0.526; in experiment [9], -0.553; in experiment [10], -1.36; with Albumin (Bos taurus) it was -1.41; in experiment [12], -0.429; in experiment [13] it was -0.185. Also, the composite z-score in experiment [14] was -0.404; in experiment [15] it was 0.878; in experiment [16], -0.271; in the experiment on Sam68 (KHDRBS1), -1.27; in experiment [17], -1.95; in experiment [18] it was -2.03. Also, the z-score in experiment [2] was -2.14. Moreover, in experiment [11], the composite Z-score is -0.29 (inactive).

With `COc1ccc([C@H]2OC[C@@H]3CCC(=O)N32)cc1`, the composite z-score in experiment [1] is 0.493; in [3], 0.556; in [4], -0.313; in [5], -0.525; in experiment [6] it was -0.18; in experiment [7] it was 0.0062. Also, the composite z-score in experiment [8] is -0.324; in experiment [9], 0.493; in experiment [10], -0.122; with Albumin (Bos taurus), 0.626; in experiment [12], 0.0948; in experiment [13], -0.161. In addition, the composite z-score in [14] is 0.286; in experiment [15] it was -0.215; in experiment [16], 0.552; in the experiment on Sam68 (KHDRBS1) it was 0.382; in [17] it was 0.504; in experiment [18] it was 0.3. The z-score in experiment [2] was 0.574. In experiment [11], the composite Z-score is 1.42 (inactive).

As to `[N-]=[N+]=Nc1ccccc1C[C@@]1(C(=O)N2CCCCC2)N=C(c2ccc(OCCCO)cc2)O[C@@H]1c1ccccc1`, the composite z-score was -0.108 in experiment [1]; 0.0334 in experiment [3]; 1.83 in experiment [4]; 0.914 in experiment [5]; -0.0459 in [6]; -0.0904 in experiment [7]. The composite z-score in [8] was found to be 1.79; in experiment [9], 1.52; in experiment [10], 1.07; with Albumin (Bos taurus) it was 0.782; in [12] it was 0.107; in experiment [13] it was 0.111. Further, the composite z-score in experiment [14] was 0.398; in experiment [15], 2.37; in experiment [16], 0.677; in the experiment on Sam68 (KHDRBS1) it was 1.22; in [17], -0.687; in experiment [18], 1.12. Further, in experiment [2], the z-score was -1.2. Besides, in [11], the composite Z-score was 0.219 (inactive).

As for `COC(=O)[C@@]1(Cc2ccccc2)[C@H]2c3cc(C(=O)N4CCCC4)n(Cc4c(CO)[nH]cc(C)c4=O)c3C[C@H]2CN1C(=O)c1ccccc1`, the composite z-score was -0.596 in experiment [1]; -0.169 in experiment [3]; 1.71 in [4]; 0.893 in experiment [5]; 0.0775 in experiment [6]; -0.181 in experiment [7]. Also, the composite z-score came to 1.28 in [8]; 2.02 in [9]; 0.546 in experiment [10]; 0.677 with Albumin (Bos taurus); 0.0076 in experiment [12]; 0.154 in experiment [13]. The composite z-score in experiment [14] was 0.701; in experiment [15], 2.64; in [16], 1.32; in the experiment on Sam68 (KHDRBS1), 0.109; in [17], -0.174; in experiment [18], 0.0417. Further, in [2], the z-score is -0.783. Also, the composite Z-score in [11] was -0.0461 (inactive).

For `O=C1[C@H]2C=C(Br)[C@H](C[C@@H]2OCCCCCCO)[C@@]12CO2`, the composite z-score is -1.01 in experiment [1]; -0.057 in [3]; -0.714 in [4]; -1.44 in [5]; -0.006 in experiment [6]; -0.106 in experiment [7]. Moreover, the composite z-score in [8] is -0.234; in experiment [9], 0.0589; in [10] it was -1.17; with Albumin (Bos taurus), -0.699; in [12], 0.265; in experiment [13], -0.0064. Moreover, the composite z-score in [14] is -0.382; in [15], -0.469; in experiment [16], 0.206; in the experiment with Sam68 (KHDRBS1), -0.733; in experiment [17], 0.0547; in experiment [18] it was -1.57. The z-score in [2] is -3.2. The composite Z-score in experiment [11] was 0.926 (inactive).

For the molecule `O=C1OCCC=C[C@H]2OC34C=CCN(c5ccc(Cl)cc5)C(=O)[C@H]3N(CCCO)C(=O)[C@@H]4C12` (stereo not given in full), the composite z-score in experiment [1] was -0.726; in experiment [3], -0.131; in experiment [4], 0.0745; in experiment [5], 0.168; in experiment [6], -0.182; in experiment [7], -0.186. Besides, the composite z-score in [8] was 0; in experiment [9], -0.421; in experiment [10], 0.275; with Albumin (Bos taurus) it was -0.989; in [12], -0.237; in [13], -0.186. Also, the composite z-score in [14] is 0.268; in [15] it was -0.714; in experiment [16] it was 0.27; in the experiment on Sam68 (KHDRBS1) it was -1.21; in [17], -0.406; in experiment [18], -0.295. In addition, the z-score in experiment [2] was -1.04. In addition, in experiment [11], the composite Z-score was -0.118 (inactive).

For `O=C1C2C=CC(C(O)c3ccc(F)cc3)N(Nc3ccc([N+](=O)[O-])cc3)C2C(=O)N1c1ccccc1` (stereo not given), the composite z-score in experiment [1] was 0.883; in experiment [3], -0.424; in [4], 1.76; in experiment [5], 0.554; in [6] it was 0.155; in [7] it was 0.294. In addition, the composite z-score was 0.0676 in [8]; 0.733 in experiment [9]; 1.76 in experiment [10]; 0.877 with Albumin (Bos taurus); 0.0749 in experiment [12]; -0.0852 in experiment [13]. The composite z-score was found to be 0.795 in experiment [14]; 2.76 in experiment [15]; 0.569 in experiment [16]; 1.31 in the experiment with Sam68 (KHDRBS1); 0.0095 in experiment [17]; 1.15 in experiment [18]. For the same molecule, the z-score in experiment [2] is -1.03. Further, the composite Z-score in experiment [11] is 0.227 (inactive).
